Most compounds without a hit are left out; they make up all but 4.1% or so of the library.
rCAG RNA binder: binders of r(CAG) RNA repeats, primary screen, biochemical, fluorescence. r(CAG) RNA repeat, TO-PRO-1 dye displacement fluorescence. inhibition, % at 3 µM. 1.3% of 370,000 active. AID 651821, 2012;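 active means inhibition above the plate cutoff, the mean of all test compounds on that plate plus 3 SD, cut at about 35% in these data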;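 further: 0% = DMSO alone and 100% = 100 µM mitoxantrone as full dye displacement; higher means more dye released from RNA so lower well fluorescence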
ABHD5-PLIN5 inh: ABHD5-PLIN5 interaction inhibitors, primary screen, cell lysate, split luciferase complementation, luminescence | Perilipin-5 (Homo sapiens) + 1-acylglycerol-3-phosphate O-acyltransferase ABHD5 (Homo … | 0.78% of 360,000 active | Split G. princeps luciferase complementation, 4 h | inhibition, % at 4 µM;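 active means inhibition above the mean inhibition across every tested compound plus 3 SD, cut at about 22% in these data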;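 further: 0% = DMSO only wells and the 100% control is not disclosed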
PRMT1 inh: PRMT1 methyltransferase inhibitors, primary screen, biochemical, fluorescence polarization; inhibition, % at 2.79 µM; AID 652257, 2013; recombinant PRMT1, activity-based probe fluorescence polarization; 1.3% of 370,000 active;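 active means inhibition above about 21% made by adding two undisclosed values, limit read from the data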
Target sequence (Q99873 whole entry, looked up): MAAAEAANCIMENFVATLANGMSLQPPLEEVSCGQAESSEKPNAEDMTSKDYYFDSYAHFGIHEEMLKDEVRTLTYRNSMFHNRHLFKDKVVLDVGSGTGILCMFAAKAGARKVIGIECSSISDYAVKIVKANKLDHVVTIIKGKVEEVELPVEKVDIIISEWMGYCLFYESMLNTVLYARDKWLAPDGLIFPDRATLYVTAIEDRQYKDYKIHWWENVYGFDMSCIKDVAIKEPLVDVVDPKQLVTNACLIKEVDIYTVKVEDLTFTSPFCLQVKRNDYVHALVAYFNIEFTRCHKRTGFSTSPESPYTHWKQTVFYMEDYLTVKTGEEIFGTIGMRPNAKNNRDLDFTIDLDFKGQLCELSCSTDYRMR
LEDGF integ inh: blockers of LEDGF/p75-dependent integrase strand transfer – biochemical, TR-FRET, high throughput, primary screen. TR-FRET IN-LEDGF/p75 DNA integration, Eu/Cy5. inhibition, % at 3.7 µM. 0.64% of 370,000 active. AID 743269, 2014;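 active means inhibition above the screen-wide mean plus 3 SD, cut at about 13% in these data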;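 further: signal is the Cy5 over europium emission ratio at 671 and 618 nm; 0% = plate median of compound wells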
MBD2 inh: inhibitors of MBD2 binding to methylated DNA, primary screen, biochemical, TR-FRET, DNA-binding domain, human | inhibition, % at 4.4 µM | 0.31% of 370,000 active | MBD2 binding to methylated oligonucleotide | Methyl-CpG-binding domain protein 2 (Homo sapiens), Q9UBB5; in the data active means inhibition above about 13%
UHRF1 binding: UHRF1 methylated DNA binding inhibitors, primary screen, counter-screen for MBD2 inhibitor project, biochemical, TR-FRET, human UHRF1, single concentration; E3 ubiquitin-protein ligase UHRF1 (Homo sapiens), Q96T88; UHRF1 binding to methylated oligo; inhibition, % at 4.4 µM; 0.75% of 370,000 active; AID 687016, 2013; in the data active means inhibition above about 21%;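 further: UHRF1 SRA domain binding a hemimethylated CpG hairpin DNA probe; 0% = median of test compound wells and 100% = reference inhibitor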
IN multimer up: HIV-1 IN multimer formation enhancers, counter-screen for LEDGF/p75 integration inhibitor project, biochemical, TR-FRET | shares compounds with LEDGF integ inh | TR-FRET HIV-1 integrase multimerization | activation, % at 7.7 µM | 17% of 2,000 active | AID 1053131, 2014; in the data active means activation above about 8.9%
TRFRET interf: TR-FRET optical interference artefacts, confirmation, artefact control for LEDGF/p75-dependent integration inhibitor project, biochemical, HIV-1 IN multimerization; inhibition, % at 7.7 µM; TR-FRET optical interference counterscreen; shares compounds with LEDGF integ inh; AID 1053135, 2014; 2,000 tested, under 10 active;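 active means inhibition above the mean over all tested compounds plus 3 SD, which no compound reached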;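 further: 0% = integrase with antibodies and DMSO and 100% = antibodies without integrase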
IN-LEDGF confirm: inhibitors of HIV-1 IN-LEDGF/p75 DNA integration, confirmation, biochemical, TR-FRET; shares compounds with LEDGF integ inh; TR-FRET LEDGF/p75-dependent HIV-1 integration; inhibition, % at 3.7 µM; 36% of 2,000 active; AID 1053136, 2014; in the data active means inhibition above about 14%
Numbers without * were called inactive; / = not tested or not shown.

SMILES | rCAG RNA binder | ABHD5-PLIN5 inh | PRMT1 inh | LEDGF integ inh | MBD2 inh | UHRF1 binding | IN multimer up | TRFRET interf | IN-LEDGF confirm
O=C(CSc1nnc(-c2ccncc2)o1)NC1CCCCC1 | -4.9 | 5.5 | -0.4 | -4.5 | 4.8 | 3.5 | / | / | /
CC(C)CNC(=O)OCc1cn(Cc2ccccc2F)nn1 | -1.2 | / | -4.6 | -1.4 | 7.5 | 2.0 | / | / | /
CC1=CC2(O)OCCN(CCO)C2=CC1=O (centres undefined) | 9.1 | 18.6 | 15.2 | 31.3* | 2.1 | 10.0 | 3.8 | -19.3 | 14.0*
Oc1ccc(C=Nc2ccc(N3CCOCC3)cc2)c(O)c1 | 16.8 | -11.3 | 3.5 | 19.5* | -2.6 | -2.6 | 19.2* | -96.5 | 23.4*
CC(=O)N1CCn2c3c(c(=O)c4cc(C)ccc42)CCC31 (centres undefined) | 9.2 | -33.0 | 5.4 | 20.0* | -7.4 | -1.4 | 0.2 | -0.8 | 23.5*
COc1cccc(/C=C/C(=O)c2ccc3c(c2)OCO3)c1OC | / | 4.0 | / | / | / | / | / | / | /
COP(=O)(OC)c1ccc(NCc2cc(O)ccc2O)cc1 | 7.9 | -0.7 | 21.5* | 19.9* | -1.8 | 2.2 | 63.5* | -225.4 | 24.0*
CC(=Nc1ccc(Cl)cc1N)c1c(O)cc(C)oc1=O | 7.4 | / | 2.9 | -1.6 | -0.6 | -5.7 | / | / | /
C/C(=N\NC(=O)c1cc(-c2ccco2)nc2ccccc12)c1cccnc1 | 11.3 | 5.3 | -0.8 | 63.7* | -2.9 | -2.4 | 1.1 | -5.5 | 0.2
Fc1ccc(/C=C2\CCCC3=C2Nc2ncnn2C3c2ccc(F)cc2)cc1 (centres undefined) | 1.5 | 17.3 | 2.5 | -3.6 | 3.5 | 2.1 | / | / | /
Cc1ccc(NC(=O)C2CCN(c3nnc(-n4cccc4)s3)CC2)c(C)c1 | 9.1 | / | -4.1 | 0.8 | -1.8 | 0.3 | / | / | /
COCC(=O)OC1CCn2c1nc1c2C(=O)C(C)=C(NC(C)=O)C1=O (centres undefined) | 2.3 | -16.3 | -2.2 | 16.2* | -2.6 | 13.3 | 6.0 | -21.2 | 58.4*
COc1ccc([C@H]2C[C@H](O)[C@@H](n3cc(COC(=O)c4ccccc4)nn3)CN2CC2CCCCC2)cc1 | 5.7 | -14.8 | 2.0 | 28.5* | 1.2 | 2.0 | -0.6 | 3.1 | -0.9
O=S1(=O)N[C@@H](Cc2ccccc2)COc2cccc(N3CCCC3)c21 | 2.4 | / | -0.8 | 0.9 | -5.0 | -0.4 | / | / | /
CCNC(=O)COC(=O)c1cc(-c2ccco2)nc2ccccc12 | 28.1 | 0.1 | 38.3* | 13.5* | 4.8 | 8.3 | 7.3 | -36.7 | 28.7*
CC1OC(OCC2OC(Oc3c(-c4ccc(O)cc4)oc4cc(O)cc(O)c4c3=O)C(O)C(O)C2O)C(O)C(O)C1O (centres undefined) | 8.5 | 8.9 | -0.2 | 16.7* | -5.9 | 4.1 | 30.1* | -151.6 | 47.1*
CC(C)C(=O)Nc1ccc2c(c1)nc(CCN1CCN(C)CC1)n2C | -3.6 | 2.4 | -1.8 | 13.4* | 0.2 | 4.7 | -0.3 | 1.6 | -3.1
O=C(c1cccc(Cl)c1)N1CCN(c2ccnc3cc(Cl)ccc23)CC1 | / | / | 0.3 | 2.6 | -0.4 | -0.4 | / | / | /
CCOC(=O)NC1(NC2CCCCC2)Oc2ccccc2O1 | -3.1 | 2.5 | 19.3 | 21.8* | -0.3 | 4.6 | -1.3 | 6.5 | -2.1
COc1cc2c(cc1OC)C(C1(O)CCCCC1)NCC2 (centres undefined) | -5.4 | -1.9 | -1.1 | 14.2* | -4.0 | -2.1 | 0.8 | -2.8 | -11.8
Cc1cc(Br)cc(C=Nc2ccc(N3CCOCC3)cc2)c1O | 1.0 | -10.5 | -0.1 | 25.7* | -3.8 | -0.3 | 2.5 | -12.7 | 16.9*
CSc1ccc(-c2csc(N3CCC(C(N)=O)CC3)n2)cc1 | / | / | -1.1 | 2.3 | 2.4 | 2.3 | / | / | /
CCOC(=O)CNS(=O)(=O)c1ccc2c3c(cccc13)C(=O)N2CC | -0.4 | -3.2 | -6.4 | 3.4 | -1.1 | -3.5 | / | / | /
COc1ccc(CN2C(=O)[C@]3(NCCc4c3[nH]c3ccc(OC)cc43)c3cc(Br)ccc32)cc1 | 14.0 | / | -0.3 | -1.3 | -3.7 | 1.3 | / | / | /
CN1CC(O)([C@H](Cc2ccccc2)NC(=O)OC(C)(C)C)OCC1C(=O)NCc1cccc2ccccc12 (some centres undefined) | / | / | 5.3 | -4.5 | 5.1 | 1.4 | / | / | /
SMILES | rCAG RNA binder | ABHD5-PLIN5 inh | PRMT1 inh | LEDGF integ inh | MBD2 inh | UHRF1 binding | IN multimer up | TRFRET interf | IN-LEDGF confirm
CN(C)N=C1c2cc(S(=O)(=O)N3CCOCC3)ccc2-c2ccc(S(=O)(=O)N3CCOCC3)cc21 | 2.8 | -2.8 | -0.3 | -2.5 | 0.3 | 0.0 | / | / | /
Nc1cc(Cl)ccc1Oc1ccccc1 | -2.2 | -2.8 | -0.8 | 35.7* | 2.9 | -2.2 | 0.1 | -0.3 | 5.5
COc1cc(O)c2c(c1)OC(c1ccc(O)cc1)CC2=O (centres undefined) | 6.0 | -9.7 | -4.5 | 6.9 | -3.8 | -3.0 | / | / | /
Cc1ccc(Oc2ncccc2C(=O)NCC(=O)O)cc1 | 1.8 | 1.3 | -3.0 | 17.0* | -6.3 | 0.4 | 0.0 | 0.0 | 0.1
O=C1c2c(O)cc(O)cc2O[C@@]12c1c(cc(O)c3c1O[C@H](c1ccc(O)cc1)[C@@H](O)C3)O[C@@H]2c1ccc(O)cc1 | 20.3 | 20.3 | 11.8 | 17.7* | 4.1 | 23.9* | 13.3* | -66.8 | 39.0*
COc1cccc(CN(C)C(=O)[C@H]2O[C@@H](n3cnc4c(=O)[nH]c(N)nc43)[C@H](O)[C@@H]2O)c1 | 0.5 | / | -2.8 | 2.1 | -7.5 | -0.5 | / | / | /
COc1ccc(OCC2CN(Cc3ccccc3)S(=O)(=O)CCO2)cc1 (centres undefined) | 5.0 | / | -1.1 | -0.3 | -0.5 | -0.2 | / | / | /
O=C(/C=C/c1ccccc1Br)c1ccc2c(c1)OCO2 | 1.5 | -0.4 | -5.0 | 1.1 | -1.7 | 2.7 | / | / | /

Screening results: PubChem BioAssay, The Scripps Research Institute Molecular Screening Center
